# ELG1 DNA repair = qHTS screen for small molecules that inhibit ELG1-dependent DNA repair in human embryonic kidney (HEK293T) cells expressing luciferase-tagged ELG1; HEK293T ELG1-luciferase reporter, luminescence, 16 h; DNA damage induced by 5-fluorouridine; Potency, µM (series often up to 46.1 µM), for inactives: at the highest dose activity change, negative = inhibition, most hits filed as inhibitors; 330,000 compounds, 2.3% hits; AID 504467, 2011; also: % is scaled to controls: 0 for no effect and ±100 for the full control effect; nearly all actives have a fitted effect of over 55% in size
#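 DMSO vehicle served as the neutral condition. Each well held 2,000 cells given 5-fluorouridine plus compound; after 16 hr at 37 °C/5% CO2, ONE-Glo was added and luciferase measured 30 min later.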
# NPC1 prom act = qHTS Assay for NPC1 Promoter Activators; Huh7 NPC1 promoter luciferase reporter, 24 h; 320,000 compounds, 2.4% hits; AID 485313, 2010; Potency, µM (titrated, usually from 9.22 µM), inactives show top-dose activation, hits mostly activators; also: % of control where 0% means no effect; nearly all actives have a fitted effect of over 60% in size
#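 Stable NPC1-promoter luciferase Huh7 line; cpd (DMSO) 24 h, 37 °C, 5% CO2; Amplite luciferase reagent 10 min RT; luminescence readout. qHTS format.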
# FLuc modulator = qHTS profiling assay for firefly luciferase inhibitor/activator using purifed enzyme and Km concentrations of substrates (counterscreen for miR-21 project); Luciferin 4-monooxygenase (Photinus pyralis), P08659; purified FLuc, Km substrates, luminescence inhibition; Potency, µM (highest dose often 57.5 µM), for inactives: at the highest dose activity change, negative = inhibition, most hits filed as inhibitors; 360,000 compounds, 6.9% hits; AID 588342, 2011;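 also: plate controls were vehicle for no effect and reference inhibitor for full effect; nearly all actives have a fitted effect of over 55% in size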
# Target sequence (P08659 whole entry, looked up): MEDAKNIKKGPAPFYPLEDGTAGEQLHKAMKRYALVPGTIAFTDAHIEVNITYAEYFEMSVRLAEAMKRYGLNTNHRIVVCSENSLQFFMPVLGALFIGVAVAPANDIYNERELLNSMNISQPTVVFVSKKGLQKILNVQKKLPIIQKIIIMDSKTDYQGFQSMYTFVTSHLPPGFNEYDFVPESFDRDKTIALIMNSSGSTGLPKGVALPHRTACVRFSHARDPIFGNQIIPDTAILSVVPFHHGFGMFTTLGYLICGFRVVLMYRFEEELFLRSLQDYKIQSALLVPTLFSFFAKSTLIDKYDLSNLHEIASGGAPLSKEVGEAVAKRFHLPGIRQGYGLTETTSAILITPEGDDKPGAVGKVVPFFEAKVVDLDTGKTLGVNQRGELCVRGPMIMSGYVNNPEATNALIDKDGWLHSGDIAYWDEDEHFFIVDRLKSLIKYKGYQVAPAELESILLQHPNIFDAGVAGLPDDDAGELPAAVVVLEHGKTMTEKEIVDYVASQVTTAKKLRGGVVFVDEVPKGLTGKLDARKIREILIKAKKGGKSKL
#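 Purified P. pyralis luciferase (10nM final) with 10uM D-luciferin and 10uM ATP (Km levels) in 50mM Tris acetate pH 7.5, 10mM Mg acetate, 0.01% Tween-20, 0.05% BSA; qHTS 6-point titration, ~60 µM downward; luminescence read.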
# SMN2 splice enh = qHTS Assay for Enhancers of SMN2 Splice Variant Expression. HEK293 SMN2-luciferase splicing reporter, luminescence, 30-36 h. 210,000 compounds, 2.8% hits. Potency, µM (highest dose often 46.1 µM), without a hit: top-dose activity change, positive = activation, usual class: activators; also: % of control where 0% means no effect; nearly all actives have a fitted effect of over 55% in size
#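 qHTS luciferase splicing reporter: luminescence rises when SMN2 exon 7 is included in transfected HEK293 cells. Compound exposure lasted 30-36 h at 37C, with 4.5 mM final sodium butyrate as control, followed by a ONE-Glo read.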
# Rab9 promoter act = qHTS Assay for Rab9 Promoter Activators | Huh7 Rab9 promoter-luciferase reporter, luminescence, 24 h | Potency, µM (top dose mostly 9.22 µM), for inactives: at the top dose activation, negative = inhibition, usual class: activators | 320,000 compounds, 2.8% hits | AID 485297, 2010; also: % of control where 0% means no effect; nearly all actives have a fitted effect of over 60% in size
#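 Using Huh7 cells stably transfected with Rab9 promoter–luciferase, compounds were incubated 24 h at 37 °C, 5% CO2; luciferase luminescence was read 10 min after reagent addition.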
# ELG1 genotox = qHTS screen for small molecules that induce genotoxicity in human embryonic kidney (HEK293T) cells expressing luciferase-tagged ELG1; HEK293T ELG1-luciferase reporter, luminescence, 16 h; Potency, µM (highest dose often 46 µM), inactives show at the top dose activity change, positive = activation, actives largely listed as activators; 330,000 compounds, 1.3% hits; AID 504466, 2011; also: % of control where 0% means no effect; nearly all actives have a fitted effect of over 60% in size
#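 Genotoxicity was scored as increased ELG1-luciferase reporter signal, measured by ONE-Glo luminescence (30 min, room temperature). Compound or vehicle exposure of the HEK293T reporter cells lasted 16 hr at 37°C.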
# Starred values were filed as active, the others as inactive; ? = inconclusive; / = not tested or not shown; [ ] = another dose, or the depositor's remark. Most compounds without a hit are left out; they make up all but 9.2% or so of the library. Calls follow the shape of the dose curve; as a rule, active = well fitted curve in the direction sought with a large enough effect; inconclusive = small, poorly fitted or top-dose-only effect, or another doubt; inactive = no such curve, though single readings can be large; an effect the other way counts as inactive or inconclusive. Potency is read from the fitted curve at half-maximal effect.
SMILES,ELG1 DNA repair,NPC1 prom act,FLuc modulator,SMN2 splice enh,Rab9 promoter act,ELG1 genotox
NC(=O)C1CCN(c2ncnc3c2cnn3-c2ccccc2)CC1,/,/,-17%,/,/,/
CCc1cc(-c2n[nH]c(C)c2-c2nc3ccccc3s2)c(O)cc1OCC(=O)NN,-16%,0%,5%,-3%,-3%,-10%
O=C(CSc1nc(C(F)(F)F)cc(=O)[nH]1)N1CCCC1,10%,11%,-1%,/,1%,3%
CCn1c2ccccc2c2nnc(SCc3ccccc3)nc21,-3%,10%,?,-18%,0%,0%
c1cncc(-c2ccc3ncnc(NCc4ccc5c(c4)OCO5)c3c2)c1,?,1%,3%,/,1%,-4%
COc1ccc(/C=N/N=C2/SCC(=O)N2Cc2ccccc2)cc1,?,3.5µM*,4.8µM*,/,1.3µM*,?
CCCCCCCCCCOCCC(=O)O,/,/,/,-3%,/,/
c1cc2cc(-c3c(-c4ccc5c(c4)OCO5)noc3-c3ccsc3)ccc2[nH]1,?,?,11µM*,/,?,15%
Cc1ccc(/C=N/NC(=O)c2cc3c(ccc4ccccc43)o2)o1,?,5%,?,/,3%,-4%
CC(=O)Oc1oc(-c2ccccc2)nc1C=Nc1ccccc1,23%,-6%,-19%,6%,17%,4%
O=C(CC(=O)N/N=C/c1ccc(F)cc1)N/N=C/c1ccc(F)cc1,-9%,1%,15µM*,/,2%,-4%
O=C(CSc1nnc(CNC(=O)c2cccc(F)c2)n1-c1ccccc1)Nc1ccccc1F,/,/,-1%,?,/,/
Cc1ccn2cc(-c3cccc(NC(=O)c4cccs4)c3)nc2c1,-7%,19%,2.4µM*,?,?,-1%
COc1cccc(C(=O)Nc2ccc(NC(=O)c3ccco3)nc2)c1,?,?,21µM*,?,4.5µM*,19%
CC[C@H]1NC(=O)c2cc(S(N)(=O)=O)c(Cl)cc2N1,/,/,/,-1%[20.6 µM],/,/
Cc1ccc(S(=O)(=O)N2CCOCC2)cc1NC(=O)COC(=O)CSc1ccc(Br)cc1C,7%,1%,3%,-3%,4%,-1%
COc1cccc(CNC(=O)Cn2nc(C)c([N+](=O)[O-])c2C)c1,-8%,0%,-1%,/,5%,-1%
Cc1ccc(C)c(NC(=O)Cn2c(=O)n(Cc3ccco3)c(=O)c3ccc(C(=O)NC4CCCC4)cc32)c1,/,/,-1%,-3%,/,/
CC(Sc1nc(C(C)(C)C)cc(-c2ccccc2)c1C#N)C(=O)Nc1ccccc1 (stereo not given),0%,-2%,3%,8%,-2%,1%
CC(CCc1ccccc1)NC(=O)c1ccc(C(=O)NC(C)CCc2ccccc2)cc1 (stereo not given),5.2µM*,-14%,3%,-53%,-16%,-13%
O=C(Nc1ccc(C(=O)OCc2cc(=O)n3ccsc3n2)cc1)c1cccc(F)c1,/,/,0%,/,/,/
Cc1c(NC(=O)c2cccs2)cccc1C(=O)O,?,?,15µM*,10%,?,12%
COc1ccc(OCc2cc(C(=O)NCC(C)Oc3cccnc3)no2)c(Cl)c1 (stereo not given),24%,?,15µM*,/,?,6%
CC1(C)Cc2c(sc3nc(N/N=C/c4ccccc4)[nH]c(=O)c23)CO1,2%,3%,?,-40%,22%,2%
CCC1CN(C(=O)Nc2ccc(C)c(F)c2)c2ccccc2S1 (stereo not given),/,/,-13%,/,/,/
COc1cc(/C=N\Nc2nc3ccccc3o2)cc(OC)c1OC,?,?,?,4%,24%,12%

# From PubChem
